# Measurements taken from PubChem BioAssay.
# Calls of active or inactive are those of the source.
# What was measured:
# [1] = binders of probe aFSTL3 on microarray, primary screen, stem cell growth factor project, biochemical, small-molecule microarray, fluorescence 635/667 (AID 1064); conditions: higher = more signal;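 note: measures binding of the biotinylated anti-FSTL3 antibody to printed compounds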
# [2] = binders from COS7 lysate, DM2A8 probe, primary screen, torsin A project, cell lysate, small-molecule microarray, fluorescence 635/667 (AID 1065); conditions: higher = more signal, COS7 lysate expressing mutant human TOR1A
# [3] = binders of probe aFGF2 on microarray, primary screen, stem cell growth factor project, biochemical, small-molecule microarray, fluorescence 635/667 (AID 1067); conditions: higher = more signal;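 note: measures binding of biotinylated aFGF2 protein to printed compounds on slides; z-score merges feature fluorescence and signal-to-noise across triplicate slides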
# [4] = binders of probe aFGF10 on microarray, primary screen, stem cell growth factor project, biochemical, small-molecule microarray, fluorescence 635/667 (AID 1071); conditions: higher = more signal;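 note: score merges 667 nm spot intensity and signal to noise from triplicate slides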
# [5] = biological target: Neurogenic locus notch homolog protein 2 (Homo sapiens) (UniProt Q04721); assay: Notch2 binders on small-molecule microarrays, primary screen, biochemical, small-molecule microarray, 635 nm fluorescence, stem cell growth factors (AID 1073); conditions: Notch2 binding, higher = more signal
# Chain of Neurogenic locus notch homolog protein 2 (Homo sapiens) (Q04721 whole entry, looked up, canonical isoform): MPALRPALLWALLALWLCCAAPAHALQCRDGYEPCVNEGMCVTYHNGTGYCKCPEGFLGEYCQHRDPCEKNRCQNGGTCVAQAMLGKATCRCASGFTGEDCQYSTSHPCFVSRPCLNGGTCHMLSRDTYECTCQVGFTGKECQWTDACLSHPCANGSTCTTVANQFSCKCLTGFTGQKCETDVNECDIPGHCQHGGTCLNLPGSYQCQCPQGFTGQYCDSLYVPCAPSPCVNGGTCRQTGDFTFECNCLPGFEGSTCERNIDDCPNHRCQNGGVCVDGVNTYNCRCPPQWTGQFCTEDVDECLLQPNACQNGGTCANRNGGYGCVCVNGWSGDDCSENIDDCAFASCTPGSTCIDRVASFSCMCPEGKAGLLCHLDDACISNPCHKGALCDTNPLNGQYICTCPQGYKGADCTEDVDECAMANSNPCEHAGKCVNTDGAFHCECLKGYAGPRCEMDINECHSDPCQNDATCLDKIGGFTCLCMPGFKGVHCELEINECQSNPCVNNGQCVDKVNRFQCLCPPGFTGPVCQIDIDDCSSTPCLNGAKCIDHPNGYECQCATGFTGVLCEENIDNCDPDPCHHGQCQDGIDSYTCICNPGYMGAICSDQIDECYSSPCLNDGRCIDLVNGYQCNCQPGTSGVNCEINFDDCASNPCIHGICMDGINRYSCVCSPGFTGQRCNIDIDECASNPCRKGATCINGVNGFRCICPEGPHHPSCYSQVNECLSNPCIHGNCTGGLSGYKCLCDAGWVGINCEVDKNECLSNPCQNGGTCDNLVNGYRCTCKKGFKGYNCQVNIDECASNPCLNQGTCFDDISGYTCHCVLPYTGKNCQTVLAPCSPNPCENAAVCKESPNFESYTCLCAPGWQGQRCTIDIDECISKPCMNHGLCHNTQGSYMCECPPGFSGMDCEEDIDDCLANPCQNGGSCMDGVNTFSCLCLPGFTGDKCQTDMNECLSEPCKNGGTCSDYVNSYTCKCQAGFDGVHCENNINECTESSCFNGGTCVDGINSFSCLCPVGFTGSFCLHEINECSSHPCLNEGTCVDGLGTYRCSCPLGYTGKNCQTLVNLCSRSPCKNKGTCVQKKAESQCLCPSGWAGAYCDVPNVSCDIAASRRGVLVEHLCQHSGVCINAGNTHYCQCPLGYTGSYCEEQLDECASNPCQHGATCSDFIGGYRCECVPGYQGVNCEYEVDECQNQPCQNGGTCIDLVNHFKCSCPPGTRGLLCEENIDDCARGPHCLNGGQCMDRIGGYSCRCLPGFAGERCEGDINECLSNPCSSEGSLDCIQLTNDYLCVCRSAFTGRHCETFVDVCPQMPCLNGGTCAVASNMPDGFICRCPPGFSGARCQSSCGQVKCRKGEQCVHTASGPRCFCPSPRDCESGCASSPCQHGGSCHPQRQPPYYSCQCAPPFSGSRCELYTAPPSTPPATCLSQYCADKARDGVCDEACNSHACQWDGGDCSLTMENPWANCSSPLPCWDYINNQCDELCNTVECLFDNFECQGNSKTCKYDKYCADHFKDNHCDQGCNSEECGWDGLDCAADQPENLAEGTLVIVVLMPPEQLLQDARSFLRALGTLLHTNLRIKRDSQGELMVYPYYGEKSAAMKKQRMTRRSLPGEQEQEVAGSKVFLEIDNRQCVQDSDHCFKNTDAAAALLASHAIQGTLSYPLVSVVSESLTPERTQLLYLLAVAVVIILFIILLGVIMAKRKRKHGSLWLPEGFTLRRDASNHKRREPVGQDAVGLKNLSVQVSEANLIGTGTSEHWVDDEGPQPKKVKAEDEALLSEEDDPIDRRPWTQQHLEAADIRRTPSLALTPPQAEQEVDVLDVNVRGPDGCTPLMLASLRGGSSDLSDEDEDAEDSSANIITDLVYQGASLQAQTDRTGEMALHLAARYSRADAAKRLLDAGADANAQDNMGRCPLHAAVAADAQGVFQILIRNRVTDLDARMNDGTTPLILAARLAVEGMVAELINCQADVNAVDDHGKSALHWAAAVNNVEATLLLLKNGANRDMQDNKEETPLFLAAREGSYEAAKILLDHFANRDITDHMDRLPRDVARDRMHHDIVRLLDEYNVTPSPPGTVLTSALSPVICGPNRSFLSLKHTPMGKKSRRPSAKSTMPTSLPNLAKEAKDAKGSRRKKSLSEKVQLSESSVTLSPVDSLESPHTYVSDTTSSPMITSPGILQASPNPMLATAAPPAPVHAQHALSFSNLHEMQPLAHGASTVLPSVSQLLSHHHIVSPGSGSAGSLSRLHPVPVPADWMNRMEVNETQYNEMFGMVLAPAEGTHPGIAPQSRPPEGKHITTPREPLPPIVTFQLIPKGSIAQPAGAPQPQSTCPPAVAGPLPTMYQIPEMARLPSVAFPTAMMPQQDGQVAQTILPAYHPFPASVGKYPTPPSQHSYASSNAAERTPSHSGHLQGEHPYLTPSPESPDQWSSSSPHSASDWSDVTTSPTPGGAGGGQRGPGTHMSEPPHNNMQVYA
# [6] = biological target: Pro-neuregulin-1, membrane-bound isoform (Homo sapiens) (UniProt Q02297); assay: NRG1 binders on small-molecule microarrays, primary screen, psychiatric disease protein project, biochemical, small-molecule microarray, fluorescence 635/667 (AID 1075); conditions: NRG1 binding, 635 nm fluorescence, higher = more signal;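 note: score combines 667 nm spot fluorescence with signal to noise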
# Chain of Pro-neuregulin-1, membrane-bound isoform (Homo sapiens) (Q02297 whole entry, looked up, the tested form may be a part, canonical isoform): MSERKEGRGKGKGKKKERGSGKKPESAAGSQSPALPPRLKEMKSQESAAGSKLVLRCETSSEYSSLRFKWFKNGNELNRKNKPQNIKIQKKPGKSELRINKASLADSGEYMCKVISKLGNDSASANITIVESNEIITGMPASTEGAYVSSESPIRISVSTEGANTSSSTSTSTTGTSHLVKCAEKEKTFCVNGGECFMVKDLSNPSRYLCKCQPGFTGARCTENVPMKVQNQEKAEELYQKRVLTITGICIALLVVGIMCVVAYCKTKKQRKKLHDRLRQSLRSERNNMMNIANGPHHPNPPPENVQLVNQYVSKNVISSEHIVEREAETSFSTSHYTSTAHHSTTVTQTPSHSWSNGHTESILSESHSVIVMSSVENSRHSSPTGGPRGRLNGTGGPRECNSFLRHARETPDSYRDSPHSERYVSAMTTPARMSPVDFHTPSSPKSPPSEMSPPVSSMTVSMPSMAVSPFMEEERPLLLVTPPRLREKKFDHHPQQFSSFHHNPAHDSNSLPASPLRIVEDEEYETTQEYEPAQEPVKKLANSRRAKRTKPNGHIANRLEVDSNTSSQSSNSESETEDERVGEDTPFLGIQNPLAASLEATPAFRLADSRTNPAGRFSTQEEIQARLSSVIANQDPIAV
# [7] = test system: Neuregulin-1 EGF-like domain; assay: binders of neuregulin-1 EGF-like domain, primary screen, biochemical, small-molecule microarray, 635 nm fluorescence (AID 1081); conditions: small-molecule microarray binding, higher = more signal;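 note: binding of the protein to compounds printed on small-molecule microarray slides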
# [8] = FRG1 promoter luciferase signal modulators, primary screen, FRG1 inhibition for FSHD, cell-based, C2C12 myotubes, firefly/Renilla luciferase, luminescence (AID 1084); conditions: higher = more signal, called active from +8 up or from −8 down
# [9] = binders of probe aFST on microarray, primary screen, stem cell growth factor project, biochemical, small-molecule microarray, fluorescence 635/667 (AID 1086); conditions: higher = more signal;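 note: score merges 667 nm fluorescence with signal-to-noise of each printed compound spot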
# [10] = binders of probe aHhip on microarray, primary screen, stem cell growth factor project, biochemical, small-molecule microarray, fluorescence 635/667 (AID 1087); conditions: higher = more signal;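 note: score merges spot fluorescence at 667nm with spot signal to noise ratio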
# [11] = test system: PRMT1 (protein arginine N-methyltransferase 1); assay: PRMT1 binders on small-molecule microarrays, primary screen, biochemical, small-molecule microarray, 635 nm fluorescence (AID 1088); conditions: small-molecule microarray binding, higher = more signal;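 note: binding of Prmt1 protein to compounds spotted on small-molecule microarray slides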
# [12] = yeast growth modulation, basal conditions, primary screen, YJM789 clinical isolate, OD600, 24 h (AID 1089);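 note: growth of clinical yeast isolate S. cerevisiae YJM 789 seeded 1000 cells per well; test concentration not given here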; conditions: S. cerevisiae YJM789 growth, higher = more signal, called active from +8 up or from −8 down
# [13] = fission yeast growth modulation, primary screen, strain 972, OD600, 24 h, no modulator (AID 1090);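 note: basal condition with compound alone and no growth modifier present; test concentration not given here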; conditions: S. pombe 972 growth, higher = more signal, called active from +8 up or from −8 down
# [14] = S. cerevisiae growth modulation with rapamycin, primary screen, strain BY4716, OD600, 96 h (AID 1091); conditions: higher = more signal, called active from +8 up or from −8 down; note: test concentration not given here
# [15] = biological target: Torsin-1A-interacting protein 2 (Homo sapiens) (UniProt Q8NFQ8); assay: LULL1 binders on small-molecule microarray, primary screen, cell lysate, human LULL1 lysate, 635/667 nm fluorescence (AID 1092); conditions: hLULL1 lysate binding, 635 nm fluorescence, higher = more signal;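 note: probe is lysate of COS7 cells overexpressing human LULL1; score merges per-feature 667 nm fluorescence with signal-to-noise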
# Chain of Torsin-1A-interacting protein 2 (Homo sapiens) (Q8NFQ8 whole entry, looked up): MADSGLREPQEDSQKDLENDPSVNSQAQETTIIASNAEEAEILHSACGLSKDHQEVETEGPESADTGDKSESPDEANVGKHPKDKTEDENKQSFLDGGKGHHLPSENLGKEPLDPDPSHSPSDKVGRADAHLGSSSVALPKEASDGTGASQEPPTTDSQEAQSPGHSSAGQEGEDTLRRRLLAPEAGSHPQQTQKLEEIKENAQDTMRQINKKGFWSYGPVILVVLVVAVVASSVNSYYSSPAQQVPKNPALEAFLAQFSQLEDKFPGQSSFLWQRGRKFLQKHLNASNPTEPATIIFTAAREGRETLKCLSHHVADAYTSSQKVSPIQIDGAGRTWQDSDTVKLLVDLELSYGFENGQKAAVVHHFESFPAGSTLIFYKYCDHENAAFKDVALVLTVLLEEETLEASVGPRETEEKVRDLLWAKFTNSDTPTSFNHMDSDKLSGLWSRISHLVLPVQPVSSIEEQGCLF
# [16] = E. coli growth modulation, two-sided OD650, primary screen, E. coli filamentation project, strain DRC41, 24 h (AID 1093); conditions: OD650, 24 h, higher = more signal, called active from +8 up or from −8 down;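 note: MC1000 strain lacking acrAB efflux and sulA so SOS filamentation is blocked; test concentration not given here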
# [17] = small-molecule microarray binders of probe aLefty2, primary screen, biochemical, biotinylated probe, 635/667 nm fluorescence (AID 1094); conditions: higher = more signal;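 note: score merges spot fluorescence near 667 nm with spot signal-to-noise ratio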
# [18] = test system: Noggin (protein binding on small-molecule microarray); assay: Noggin binders on small-molecule microarray, primary screen, biochemical, 635/667 nm fluorescence (AID 1095); conditions: 635 nm fluorescence, higher = more signal;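 note: score merges 667 nm feature fluorescence with signal to noise over triplicate slides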
# [19] = biological target: Neurogenic locus notch homolog protein 3 (Homo sapiens) (UniProt Q9UM47); assay: NOTCH3 binders on small-molecule microarray, primary screen, biochemical, 635/667 nm fluorescence (AID 1096); conditions: NOTCH3 binding, 635 nm fluorescence, higher = more signal
# [20] = small-molecule microarray binders of probe aEGFR, primary screen, biochemical, biotinylated probe, 635/667 nm fluorescence (AID 1097); conditions: higher = more signal;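 note: probe is a biotinylated anti-EGFR antibody binding compounds printed on slides; score combines fluorescence near 667 nm and signal to noise of each spot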
Structure (SMILES),composite z-score [1],composite z-score [2],composite z-score [3],composite z-score [4],composite z-score [5],composite z-score [6],composite z-score [7],z-score [8],composite z-score [9],composite z-score [10],composite z-score [11],z-score [12],z-score [13],z-score [14],composite z-score [15],z-score [16],composite z-score [17],composite z-score [18],composite z-score [19],composite z-score [20]
C=CCN1C(=O)[C@@]2(O[C@@H](CCn3cc(CCO)nn3)[C@H]([Si](C)(C)c3ccc(OC)cc3)[C@H]2C)c2cc(N3C(=O)c4cccc5cccc3c45)ccc21,-0.323,0.749,-0.0839,0.569,0.705,1.11,0.813,-2.79 (inactive),0.42,0.142,0.949,-0.309 (inactive),0.593 (inactive),13.5 (active),0.875,2.4 (inactive),-0.0592,0.412,1.07,-0.0332
C=CC[C@]1(C(=O)N(C)C)N=C(c2ccc(OCCCO)cc2)O[C@H]1c1ccccc1CN=[N+]=[N-],0.876,1.42,0.0188,0.548,1.38,1.66,1.15,-2.15 (inactive),1.43,0.184,1.09,-1.01 (inactive),-1.1 (inactive),-1.52 (inactive),3.01,1.39 (inactive),0.186,0.0301,0.893,0.188
COc1ccc([Si](C)(C)[C@H]2[C@H](CC(=O)N(CCO)Cc3ccccc3)O[C@@]3(C(=O)N(Cc4ccc(N5CCC5=O)cc4)c4ccccc43)[C@@H]2C)cc1,0.278,0.323,-0.128,-1.07,-0.741,1.02,0.469,-2.75 (inactive),-0.336,-0.226,0.499,0.478 (inactive),0.617 (inactive),1.96 (inactive),0.953,1.48 (inactive),-0.166,-0.156,-0.813,-0.302
C=C(C(=O)CC[C@H](OC(C)=O)c1ccc(CO)o1)C(C)C,-0.466,0.615,-0.189,0.122,-1.28,-0.116,0.388,-0.629 (inactive),-0.393,0.0596,0.966,1.01 (inactive),-0.344 (inactive),-0.454 (inactive),0.468,1.44 (inactive),-0.127,0.512,-0.654,-0.181
O=C(O)[C@H]1C[C@H]2C(=O)NCC(=O)N2[C@H]1c1cccc(OCCO)c1,2.86,0.942,0.0568,-0.213,0.29,1.41,0.986,5.62 (inactive),1.98,0.745,1.23,-1.63 (inactive),-2.01 (inactive),-1.11 (inactive),1.51,2.5 (inactive),0.0889,0.0133,0.446,0.108
CC(C)C[C@@H]1NC(=O)[C@@H]2C[C@H](C(=O)NCCCCCNC(=O)CS)[C@H](c3cccc(OCCO)c3)N2C1=O,0.0138,1.55,-0.0332,0.355,0.947,1.35,1.29,0.152 (inactive),0.35,-0.286,1.55,-1.66 (inactive),-0.926 (inactive),-0.565 (inactive),2.23,2.24 (inactive),-0.0153,1.44,1.06,0.133
O=C1c2ccccc2[C@@]2(Cc3ccccc3N(CC(F)(F)F)C2=O)[C@H](c2ccc(CO)cc2)N1Cc1ccccc1C(F)(F)F,0.886,-0.752,-0.131,-0.597,-1.34,-0.61,-1.2,-0.435 (inactive),-0.596,-0.191,0.52,-0.84 (inactive),-1.25 (inactive),-1.12 (inactive),0.394,0.886 (inactive),-0.0412,-1.51,-1.18,-0.26
[N-]=[N+]=Nc1ccccc1[C@H]1OC(c2ccc(OCCCO)cc2)=N[C@@]1(Cc1ccccc1)C(N)=O,1.28,1.6,0.317,0.988,1.42,1.14,1.13,-0.191 (inactive),1.42,0.0053,1.55,2.87 (inactive),-1.11 (inactive),-0.321 (inactive),2.62,1.6 (inactive),0.789,0.49,1.09,0.441
COC(=O)C1=CC(c2ccc(CO)cc2)=CC(c2cccs2)N(C)C=C1C(=O)OC (stereo not given),1.13,0.2,-0.0625,-0.0568,-0.109,1.96,1.29,1.36 (inactive),0.308,-0.226,0.853,-0.543 (inactive),-5.22 (inactive),-0.424 (inactive),2.88,0.637 (inactive),0.0094,-0.853,0.302,-0.135
C[N+](C)(C)CCCCNC(=O)[C@@H]1C[C@@H]2C(=O)NCC(=O)N2[C@@H]1c1cccc(OCCO)c1,-0.501,2.04,-0.085,1.05,-0.544,1.22,1.34,-0.53 (inactive),0.432,0.167,1.39,2.16 (inactive),-0.823 (inactive),-1.89 (inactive),2.47,1.73 (inactive),-0.0607,1.88,1.14,0.0526
CCCC[C@@H](O)C1=C(C)C[C@H]2C(=O)N(C)C(=O)[C@H]2[C@H]1CO,-0.275,-0.305,-0.12,0.469,0.109,0.11,-0.0165,-0.645 (inactive),-0.176,-0.318,0.54,-0.219 (inactive),-1.6 (inactive),-1.19 (inactive),1.31,2.68 (inactive),-0.328,1.09,0.352,-0.21
COC(=O)[C@@]1(CCC(=O)OC(C)(C)C)COC(c2ccc(OCCCO)cc2)=N1,1.47,-1.53,-0.212,-1.92,-1.89,-0.312,0.256,-0.44 (inactive),-0.311,-0.405,-0.964,-1.42 (inactive),-0.502 (inactive),-0.752 (inactive),-0.771,0.989 (inactive),0.0399,-1.99,-1.84,-0.36
C[N+](C)(C)CCCC[C@@H]1NC(=O)[C@H]2C[C@@H](C(=O)NCCCCCN)[C@@H](c3cccc(OCCO)c3)N2C1=O,0.89,0.419,-0.0164,0.372,0.529,2.07,0.739,-0.309 (inactive),1.69,0.242,0.665,-0.706 (inactive),-2.62 (inactive),-0.207 (inactive),2.7,2.4 (inactive),0.739,0.387,0.526,0.162
O=C(NC1CC1)[C@@H]1c2ccccc2C(=O)N(Cc2ccccc2C(F)(F)F)[C@H]1c1ccc(CO)cc1,-0.432,0.436,-0.116,0.39,0.693,0.988,1.26,-1.64 (inactive),0.336,-0.226,1.57,-0.541 (inactive),-1.77 (inactive),-0.731 (inactive),2.27,1 (inactive),-0.15,0.458,1.13,-0.039
C=CCNC(=O)[C@H]1[C@@H]2C(=O)O[C@@H](c3ccccc3)[C@@H](c3ccccc3)N2[C@@H](c2ccc(OCCO)cc2)[C@]12C(=O)Nc1ccc(C#CCCO)cc12,0.268,1.14,-0.0901,-0.168,-0.23,1.08,1.15,-4.1 (inactive),0.219,-0.0994,1.57,0.443 (inactive),-1.91 (inactive),2.38 (inactive),2.42,2.71 (inactive),-0.148,0.292,0.73,-0.087
CC1CC/C=C\[C@H]2OC34C=CCN(C(C)C)C(=O)[C@H]3N(C(CO)C(C)C)C(=O)[C@@H]4C2C(=O)O1 (stereo not given in full),1.54,-0.267,-0.0985,-0.365,-0.662,-0.593,0.475,-0.416 (inactive),-0.422,-0.0994,-0.825,0.959 (inactive),-1.84 (inactive),-0.631 (inactive),1.55,2.14 (inactive),-0.0229,-0.684,-0.274,-0.154
CN1C=C(C(=O)OCCS(C)(=O)=O)C(C(=O)OCCS(C)(=O)=O)=CC(CCCO)=CC1c1cccs1 (stereo not given),-0.329,0.58,-0.197,0.239,0.907,-0.362,0.269,-0.234 (inactive),0.137,0.0664,1.13,-0.444 (inactive),-1.22 (inactive),-2.42 (inactive),0.454,0.261 (inactive),0.022,0.774,0.774,-0.0659
C[N+](C)(C)CCCC[C@@H]1NC(=O)[C@@H]2C[C@H](C(=O)NCCCCCNC(=O)CS)[C@H](c3ccc(O)cc3)N2C1=O,0.152,0.338,-0.14,-1.01,-1.26,1.94,1.23,1.26 (inactive),-0.288,0.0274,1.08,-1.44 (inactive),-1.73 (inactive),-0.905 (inactive),2.1,1.39 (inactive),-0.188,1.39,0.322,-0.149
COc1ccc(C#Cc2ccc3c(c2)[C@]2(C(=O)N3)[C@H](c3ccc(O)cc3)N3[C@H](c4ccccc4)[C@H](c4ccccc4)OC(=O)[C@H]3[C@@H]2C(N)=O)cc1,0.573,0.395,0.0519,0.889,-0.695,1.68,0.785,0.532 (inactive),-0.235,-0.24,0.632,1.46 (inactive),-1.02 (inactive),2.73 (inactive),2.14,1.68 (inactive),-0.2,-0.877,-0.854,-0.401
C=C(COC)C(=O)CC[C@H](OC(=O)c1cccnc1)c1cccc(OCCO)c1,0.822,1.9,0.119,0.833,-0.381,-0.318,0.0423,0.0417 (inactive),0.331,0.503,1.36,1.25 (inactive),-0.231 (inactive),1.56 (inactive),0.241,1.18 (inactive),0.649,1.29,0.176,0.431
